The text below walks through data of PubChem BioAssay (EPA / NIEHS).

Each structure is given as a SMILES string. Some structures have more than one record in an assay (separate samples or runs), and their calls can disagree. Active and inactive are the calls of the source. The calls were made as follows: active = hit-call score of the fitted dose curve at least 0.9, where 1 is the maximum; inactive = score below 0.9.

Read-out in assay [1]: C-C motif chemokine 2 (Homo sapiens) (UniProt P13500)
Description: BSK_KF3CT_MCP1: BioMAP Diversity Plus: KF3CT Assay for Monocyte Chemoattractant Protein 1 (MCP1/CCL2) Biomarker Activity (AID 2283073). Conditions: primary human keratinocytes with fibroblasts; actives raise or lower the signal. The method in brief: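 KF3CT skin co-culture (keratinocytes/foreskin fibroblasts), 24 h post-dose; MCP-1 by ELISA; gain/loss of signal fit bidirectionally vs DMSO baseline.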

Read-out in assay [2]: Matrix Metallopeptidase 9 (MMP9), MMP9 (gene 4318)
Description: BSK_KF3CT_MMP9: BioMAP Diversity Plus: KF3CT Assay for Matrix Metallopeptidase 9 (MMP9) Biomarker Activity (AID 2283074). Conditions: primary human keratinocytes with fibroblasts; actives raise or lower the signal. In short, it runs like this:
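Human keratinocyte and foreskin fibroblast co-culture exposed to chemicals for 24 h; MMP9 biomarker measured by ELISA, bidirectional fitting relative to DMSO; cytotoxicity tracked by SRB total protein staining in parallel cultures.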

Read-out in assay [3]: urokinase plasminogen activator (uPA), PLAU (gene 5328)
Description: BSK_KF3CT_uPA: BioMAP Diversity Plus: KF3CT Assay for urokinase plasminogen activator (uPA) Biomarker Activity (AID 2283075). Conditions: primary human keratinocytes with fibroblasts; actives raise or lower the signal. In short, it runs like this:
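Primary human keratinocyte/foreskin fibroblast co-culture exposed to chemical; uPA measured by ELISA at 24 h. Bidirectional fit versus DMSO, with parallel SRB total-protein staining for cytotoxicity.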

Read-out in assay [4]: CD40, CD40 (gene 958)
Description: BSK_LPS_CD40: BioMAP Diversity Plus: LPS Assay for CD40 Biomarker Activity (AID 2283076). Particulars: primary human HUVEC with PBMC; actives raise or lower the signal. In short, it runs like this:
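ELISA readout of CD40 in HUVEC/PBMC co-culture (BSK_LPS system), 24 h post-dosing; bidirectional curve fit, DMSO baseline; parallel SRB total-protein staining for cytotoxicity.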

Read-out in assay [5]: E-selectin (Homo sapiens) (UniProt P16581)
Description: BSK_LPS_Eselectin: BioMAP Diversity Plus: LPS Assay for Eselectin Biomarker Activity (AID 2283077). Conditions: primary human HUVEC with PBMC; actives raise or lower the signal. The method in brief: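 ELISA readout of E-selectin, 24 h post-dose, HUVEC + PBMC co-culture (LPS system). Gain or loss of signal vs DMSO baseline, bidirectional fit.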

Read-out in assay [6]: Interleukin-8 (IL8), CXCL8 (gene 3576)
Description: BSK_LPS_IL8: BioMAP Diversity Plus: LPS Assay for Interleukin-8 (IL8) Biomarker Activity (AID 2283078). Conditions: primary human HUVEC with PBMC; actives raise or lower the signal. In short, it runs like this: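 HUVEC + PBMC co-culture, LPS-activated; test chemicals dosed, IL-8 read by ELISA at 24 h. Bidirectional curve fit vs DMSO baseline (gain or loss of signal).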

Assay [7] is described as follows: BSK_LPS_SRB: Viability Assessment in the BioMAP Diversity Plus: LPS Assay (AID 2283079).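 Also: total protein by sulforhodamine B absorbance as a cytotoxicity measure; measured one day after compound addition; fitted in both directions against DMSO so loss or gain of signal counts.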 Conditions: primary human HUVEC with PBMC. The method in brief:
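HUVEC + PBMC co-culture, LPS-stimulated; compound 24 h. 10% TCA fix, 0.1% SRB stain, A560. Bidirectional fit vs DMSO.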

Read-out in assay [8]: Interleukin-1 alpha (IL1a), IL1A (gene 3552)
Description: BSK_LPS_IL1a: BioMAP Diversity Plus: LPS Assay for Interleukin-1 alpha (IL1a) Biomarker Activity (AID 2283080). Conditions: primary human HUVEC with PBMC; actives raise or lower the signal. In short, it runs like this: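 HUVEC/PBMC co-culture, LPS system; 24 h after dosing; IL-1a by ELISA; gain or loss of signal fitted bidirectionally vs DMSO baseline.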

Read-out in assay [9]: Monocyte Chemoattractant Protein-1 (MCP1), CCL2 (gene 6347)
Description: BSK_LPS_MCP1: BioMAP Diversity Plus: LPS Assay for Monocyte Chemoattractant Protein-1 (MCP1) Biomarker Activity (AID 2283081). Conditions: primary human HUVEC with PBMC; actives raise or lower the signal. In short, it runs like this: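 ELISA read-out of MCP-1 after 24 h chemical dosing of a human umbilical vein endothelial cell/peripheral blood mononuclear cell co-culture stimulated with LPS. Gain or loss of signal fitted relative to DMSO controls.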

Assay [10] in a line: BSK_LPS_PGE2: BioMAP Diversity Plus: LPS Assay for Prostaglandin E2 (PGE2) Biomarker Activity (AID 2283082). Conditions: primary human HUVEC with PBMC; actives raise or lower the signal. The method in brief: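 Endpoint derived from bidirectional curve fitting versus DMSO of ELISA-measured PGE2 in LPS-stimulated human primary vascular co-culture (HUVEC with PBMC) harvested at 24 h.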

Read-out in assay [11]: Macrophage colony-stimulating factor (MCSF), CSF1 (gene 1435)
Description: BSK_LPS_MCSF: BioMAP Diversity Plus: LPS Assay for Macrophage colony-stimulating factor (MCSF) Biomarker Activity (AID 2283083). Conditions: primary human HUVEC with PBMC; actives raise or lower the signal. In short, it runs like this:
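HUVEC + PBMC co-culture (human primary), 24 h post-dose; M-CSF by ELISA; gain/loss of signal fitted bidirectionally vs DMSO baseline.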

Read-out in assay [12]: Tissue Factor, F3 (gene 2152)
Description: BSK_LPS_TissueFactor: BioMAP Diversity Plus: LPS Assay for Tissue Factor Biomarker Activity (AID 2283084). Conditions: primary human HUVEC with PBMC; actives raise or lower the signal. In short, it runs like this:
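HUVEC/PBMC co-culture, LPS-activated; CD142 ELISA read 24 h post-dose; bidirectional curve fit vs DMSO negative control.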

Read-out in assay [13]: Tumor necrosis factor (Homo sapiens) (UniProt P01375)
Description: BSK_LPS_TNFa: BioMAP Diversity Plus: LPS Assay for Tumour Necrosis Factor alpha (TNFa) Biomarker Activity (AID 2283085). Conditions: primary human HUVEC with PBMC; actives raise or lower the signal. The method in brief:
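Primary human vascular co-culture of HUVEC and PBMC; TNFa ELISA 24 h after treatment, analysed as increase or decrease relative to DMSO control.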

Read-out in assay [14]: Vascular cell adhesion molecule 1 (VCAM1), VCAM1 (gene 7412)
Description: BSK_LPS_VCAM1: BioMAP Diversity Plus: LPS Assay for Vascular cell adhesion molecule 1 (VCAM1) Biomarker Activity (AID 2283086). Particulars: primary human HUVEC with PBMC; actives raise or lower the signal. The method in brief: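 Primary human vascular co-culture (umbilical vein endothelium plus PBMC) stimulated with LPS received chemical; 24 h later VCAM-1 was read by ELISA. Overt cytotoxicity was assessed by sulforhodamine B staining of parallel cultures at the same time point.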

Read-out in another assay: CD38, CD38 (gene 952)
Description: BSK_SAg_CD38: BioMAP Diversity Plus: SAg Assay for CD38 Biomarker Activity (AID 2283087). Conditions: primary human HUVEC with PBMC; actives raise or lower the signal. In short, it runs like this:
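Fluorescence ELISA of cell-surface CD38 served as the read-out, with either increase or decrease fitted against DMSO controls. Cells were a human umbilical vein endothelium plus PBMC co-culture under SEB/TSST-1 stimulation, measured 24 h after dosing.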

Read-out in assay [15]: CD40, CD40 (gene 958)
Description: BSK_SAg_CD40: BioMAP Diversity Plus: SAg Assay for CD40 Biomarker Activity (AID 2283088). Particulars: primary human HUVEC with PBMC; actives raise or lower the signal. The method in brief: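 HUVEC/PBMC co-culture, 24 h post-dose; CD40 by ELISA, fluorescence intensity; bidirectional fit vs DMSO negative control.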

Read-out in the next assay: CD69, CD69 (gene 969)
Description: BSK_SAg_CD69: BioMAP Diversity Plus: SAg Assay for CD69 Biomarker Activity (AID 2283089). Particulars: primary human HUVEC with PBMC; actives raise or lower the signal. The method in brief: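 ELISA, fluorescence read-out: CD69 on human umbilical vein endothelial cell + PBMC co-culture, 24 h post-dosing. Gain or loss of signal fitted bidirectionally against DMSO baseline.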

Read-out in assay [16]: Monocyte Chemoattractant Protein-1 (MCP1), CCL2 (gene 6347)
Description: BSK_SAg_MCP1: BioMAP Diversity Plus: SAg Assay for Monocyte Chemoattractant Protein-1 (MCP1) Biomarker Activity (AID 2283090). Particulars: primary human HUVEC with PBMC; actives raise or lower the signal. In short, it runs like this:
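MCP-1 levels in the endothelial–PBMC SAg co-culture were quantified by ELISA at 24 h post-dosing; both increases and decreases versus DMSO scored. Cytotoxicity monitored by SRB total protein in parallel cultures.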

Read-out in assay [17]: E-selectin (Homo sapiens) (UniProt P16581)
Description: BSK_SAg_Eselectin: BioMAP Diversity Plus: SAg Assay for Eselectin Biomarker Activity (AID 2283091). Particulars: primary human HUVEC with PBMC; actives raise or lower the signal. The method in brief: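 E-selectin ELISA readout at 24 h post-dosing in human umbilical vein endothelial cell/PBMC co-culture; gain or loss of signal fitted relative to DMSO baseline.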

Read-out in assay [18]: Monokine induced gamma interferon (MIG), CXCL9 (gene 4283)
Description: BSK_SAg_MIG: BioMAP Diversity Plus: SAg Assay for Monokine induced gamma interferon (MIG) Biomarker Activity (AID 2283092). Conditions: primary human HUVEC with PBMC; actives raise or lower the signal. In short, it runs like this:
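ELISA readout of MIG/CXCL9; primary human umbilical vein endothelial cells co-cultured with peripheral blood mononuclear cells; 24 h post-dose; gain/loss fit vs DMSO baseline.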

Tumor necrosis factor (Homo sapiens), sequence (P01375 whole entry, looked up): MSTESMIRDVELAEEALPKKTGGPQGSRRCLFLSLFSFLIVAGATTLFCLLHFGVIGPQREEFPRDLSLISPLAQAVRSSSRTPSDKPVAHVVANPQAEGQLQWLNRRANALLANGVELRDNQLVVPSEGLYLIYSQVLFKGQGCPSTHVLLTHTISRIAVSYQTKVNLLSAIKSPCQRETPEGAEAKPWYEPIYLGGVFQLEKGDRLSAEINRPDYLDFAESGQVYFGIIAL
E-selectin (Homo sapiens), sequence (P16581 whole entry, looked up): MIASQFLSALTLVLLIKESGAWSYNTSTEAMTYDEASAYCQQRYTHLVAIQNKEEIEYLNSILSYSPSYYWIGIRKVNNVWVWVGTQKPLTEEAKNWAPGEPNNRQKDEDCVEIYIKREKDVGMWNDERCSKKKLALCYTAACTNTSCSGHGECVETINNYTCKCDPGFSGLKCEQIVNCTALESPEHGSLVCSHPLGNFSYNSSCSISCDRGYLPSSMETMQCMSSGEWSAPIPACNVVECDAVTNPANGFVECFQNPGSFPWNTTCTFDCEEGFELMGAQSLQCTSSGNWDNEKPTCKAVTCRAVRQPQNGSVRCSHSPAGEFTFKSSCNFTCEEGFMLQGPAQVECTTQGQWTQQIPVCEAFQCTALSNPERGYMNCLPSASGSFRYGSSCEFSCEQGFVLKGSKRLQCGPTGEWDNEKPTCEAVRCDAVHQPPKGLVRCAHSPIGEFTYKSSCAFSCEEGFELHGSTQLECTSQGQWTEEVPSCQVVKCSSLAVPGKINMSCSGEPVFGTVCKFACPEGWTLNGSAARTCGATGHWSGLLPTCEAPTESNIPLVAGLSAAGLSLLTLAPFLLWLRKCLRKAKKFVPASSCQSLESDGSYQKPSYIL

Turning to `COc1cc(OC)nc(NC(=O)NS(=O)(=O)c2ncccc2C(=O)N(C)C)n1`, the outcome is “inactive” in [1]; “inactive” in [2]; “inactive” in assay [3]; “inactive” with CD40, CD40 (gene 958) [4]; “inactive” in assay [5]; “inactive” in assay [6]. Further, the outcome in [7], in assay [8], in [9], in [10], in assay [11] and in assay [12] was inactive. Also, the outcome is “inactive” in assay [13]; “inactive” in assay [14]; “inactive” with CD38, CD38 (gene 952); “inactive” in the assay with CD40, CD40 (gene 958) [15]; “inactive” with CD69, CD69 (gene 969); “inactive” in [16]. Besides, the result in [17] and in assay [18] was inactive.
In the case of `COC(=O)Cc1ccccc1`, the outcome in assay [1] is “inactive”; in assay [2], “inactive”; in assay [3], “inactive”; with CD40, CD40 (gene 958) [4], “inactive”; in assay [5] it was “inactive”; in assay [6] it was “inactive”. The result in assay [7], in [8], in [9], in [10], in assay [11] and in assay [12] was inactive. Also, the outcome in [13] was “inactive”; in [14], “inactive”; with CD38, CD38 (gene 952) it was “inactive”; with CD40, CD40 (gene 958) [15], “inactive”; with CD69, CD69 (gene 969) it was “inactive”; in assay [16], “inactive”. The outcome in [17] and in assay [18] was inactive. Moreover, the AC50 (in general, the concentration giving half of the maximal activity seen) with CD40, CD40 (gene 958) [15] was 31.3 µM (active).
Take `CCOP(=S)(OCC)SCCS(=O)(=O)CC`: the outcome in assay [1] was “inactive”; in assay [2] it was “inactive”; in [3], “inactive”; with CD40, CD40 (gene 958) [4] it was “inactive”; in assay [5], “inactive”; in assay [6] it was “inactive”. Also, the result in [7], in [8], in assay [9], in assay [10], in [11] and in [12] was inactive. Also, the outcome in assay [13] was “inactive”; in assay [14], “inactive”; with CD38, CD38 (gene 952) it was “inactive”; with CD40, CD40 (gene 958) [15] it was “inactive”; with CD69, CD69 (gene 969) it was “inactive”; in [16] it was “inactive”. Also, the outcome in [17] and in [18] was inactive.
